Results on 17 molecules are retold here after ChEMBL document CHEMBL5606460, “ASAP - DENV-2 NS2B-NS3 protease fluorescence single point” (2024).

Molecules are shown by their SMILES. About 110 (5.5%) of roughly 2,000 compounds showed an effect of 50% or more. The list comes from a sample in which strong results are over-represented; it also holds similar structures and randomly drawn compounds.

The experiment addresses Genome polyprotein (dengue virus type 2) (UniProt P29990).
The mark [1] stands for this setting: Thailand/16681/1984, Concentration 25.0 uM, Number of replicates 1.0.

The inhibition is the relative decrease from the control value, in per cent. As to `Cc1nn(C)nc1-c1nn(C)cc1NC(=O)c1ccccc1C(F)(F)F`, the inhibition is -3.06% (Thailand/16681/1984, Concentration 49.5 uM, Number of replicates 2.0, Standard deviation 2.7709187614774393 %); -2.31% (Thailand/16681/1984, Concentration 99.01 uM, Number of replicates 2.0, Standard deviation 2.812620033505876 %); -2.5% (Thailand/16681/1984, Concentration 198.0 uM, Number of replicates 2.0, Standard deviation 2.009504923047635 %).

On to `O=Cc1ccc(N2CCC(C(=O)N3CCCCC[C@H]3c3ccco3)CC2)cc1`, for which the inhibition under setting [1] was found to be 13.4%.

Turning to `Cn1oc(C(=O)Nc2cc(Cl)cc(C(=O)NC(C)(C)CO)c2)cc1=O`, the inhibition (Thailand/16681/1984, Concentration 49.5 uM, Number of replicates 2.0, Standard deviation 0.8141956117621647 %) was -0.341%; the inhibition (Thailand/16681/1984, Concentration 99.01 uM, Number of replicates 2.0, Standard deviation 1.5201786631370027 %) stood at 0.297%; the inhibition (Thailand/16681/1984, Concentration 198.0 uM, Number of replicates 2.0, Standard deviation 2.6564108106217375 %) is 1.39%.

On to `C[C@@H](O)CNC(=O)c1cc(Cl)ccc1NS(=O)(=O)c1ccc(Oc2ccccc2Cl)cc1`, for which the inhibition is, setting by setting: (Thailand/16681/1984, Concentration 49.5 uM, Number of replicates 2.0, Standard deviation 1.4145601780552486 %) 30.4%; (Thailand/16681/1984, Concentration 99.01 uM, Number of replicates 2.0, Standard deviation 0.06674442365142796 %) 75.7%; (Thailand/16681/1984, Concentration 198.0 uM, Number of replicates 2.0, Standard deviation 0.019135343573522066 %) 67%.

For the molecule `O=Cc1ccc(N2CCC(C(=O)Nc3ncc(C(F)(F)F)cc3Cl)CC2)cc1`, the inhibition under setting [1] is 11.8%.

`Cc1cc(N)cc(CNC(=O)c2cccc(Cc3cccc4c(CO)cc(C)nc34)c2)c1`: the inhibition reads like this: (Thailand/16681/1984, Concentration 49.95 uM, Number of replicates 2.0, Standard deviation 0.2659014326821377 %) 29.9%; (Thailand/16681/1984, Concentration 99.9 uM, Number of replicates 2.0, Standard deviation 1.3431613936290656 %) 54.9%.

In the case of `Cc1cc(CO)c2cccc(Cc3ccccc3C(=O)NCCc3ncc[nH]3)c2n1`, the inhibition reads like this: (Thailand/16681/1984, Concentration 49.95 uM, Number of replicates 2.0, Standard deviation 0.3032711887954129 %) 14.1%; (Thailand/16681/1984, Concentration 99.9 uM, Number of replicates 2.0, Standard deviation 0.18110062477906652 %) 34.2%.

As to `Cc1cc(CO)c2cccc(Cc3cccc(C(=O)NCc4c(C)noc4C)c3)c2n1`, the inhibition is, setting by setting: (Thailand/16681/1984, Concentration 49.95 uM, Number of replicates 2.0, Standard deviation 0.7006856245222158 %) 1.58%; (Thailand/16681/1984, Concentration 99.9 uM, Number of replicates 2.0, Standard deviation 0.008623919554905093 %) 5.27%.

Consider `Cc1cc(CO)c2cccc(CC(=O)NCc3ccc(C(N)=O)cc3)c2n1`, for which the inhibition (Thailand/16681/1984, Concentration 49.95 uM, Number of replicates 2.0, Standard deviation 0.824600056542549 %) was -4.43% and the inhibition (Thailand/16681/1984, Concentration 99.9 uM, Number of replicates 2.0, Standard deviation 0.5940444883081935 %) was 2.19%.

`Cc1cc(N)cc(CNc2cccc3c(CO)cc(C)nc23)c1`: the inhibition reads like this: (Thailand/16681/1984, Concentration 49.95 uM, Number of replicates 2.0, Standard deviation 2.268676515546947 %) 34.9%; (Thailand/16681/1984, Concentration 99.9 uM, Number of replicates 2.0, Standard deviation 1.0884002159453274 %) 63.5%.

For `Cc1cc(CO)c2cccc(Cc3cccc(C(=O)NCc4ccc(C(N)=O)cc4)c3)c2n1`, the inhibition runs as follows: (Thailand/16681/1984, Concentration 49.95 uM, Number of replicates 2.0, Standard deviation 1.5788782649320652 %) -6.46%; (Thailand/16681/1984, Concentration 99.9 uM, Number of replicates 2.0, Standard deviation 2.3363374645660926 %) -3.45%.

Turning to `Cc1cc(CO)c2cccc(NCc3ccc(S(N)(=O)=O)cc3)c2n1`, the inhibition runs as follows: (Thailand/16681/1984, Concentration 49.95 uM, Number of replicates 2.0, Standard deviation 1.2377055953825635 %) 8.26%; (Thailand/16681/1984, Concentration 99.9 uM, Number of replicates 2.0, Standard deviation 1.691711110367126 %) 17.2%.

As to `Cc1cc(N)cc(CNC(=O)Cc2cccc3c(CO)cc(C)nc23)c1`, the inhibition (Thailand/16681/1984, Concentration 49.95 uM, Number of replicates 2.0, Standard deviation 0.21775017554498763 %) is 39.7% and the inhibition (Thailand/16681/1984, Concentration 99.9 uM, Number of replicates 2.0, Standard deviation 1.7887257377938661 %) came to 61.7%.

`Cc1cc(CO)c2cccc(CC(=O)NCC(N)=O)c2n1`: the inhibition is, setting by setting: (Thailand/16681/1984, Concentration 49.95 uM, Number of replicates 2.0, Standard deviation 1.3653333333441007 %) -7.85%; (Thailand/16681/1984, Concentration 99.9 uM, Number of replicates 2.0, Standard deviation 0.5261932884148693 %) -6.61%.

Take `Cc1cc(CO)c2cccc(NCc3ccc(C(N)=O)cc3)c2n1`: the inhibition came out at 1.6% (Thailand/16681/1984, Concentration 49.95 uM, Number of replicates 2.0, Standard deviation 1.5291755401543807 %) and 6.67% (Thailand/16681/1984, Concentration 99.9 uM, Number of replicates 2.0, Standard deviation 0.4954793626184345 %).

Consider `Cc1cc(CO)c2cccc(CC(=O)NCCc3ncc[nH]3)c2n1`, for which the inhibition by setting is: (Thailand/16681/1984, Concentration 49.95 uM, Number of replicates 2.0, Standard deviation 0.7345959673097169 %) 39.1%; (Thailand/16681/1984, Concentration 99.9 uM, Number of replicates 2.0, Standard deviation 0.015925439590932376 %) 77.7%.

In the case of `Cc1cc(CO)c2cccc(Cc3cccc(C(=O)NCCc4ncc[nH]4)c3)c2n1`, the inhibition (Thailand/16681/1984, Concentration 49.95 uM, Number of replicates 2.0, Standard deviation 2.0725920117726813 %) is -4.03% and the inhibition (Thailand/16681/1984, Concentration 99.9 uM, Number of replicates 2.0, Standard deviation 0.8997522707097182 %) worked out at 1.59%.
